Results published in PubChem BioAssay AID624311 (Broad Institute, 2012).
The source made the active and inactive calls.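 Rule for the calls: active = fluorescence dropping 30% or more below neutral controls, activity change at or below -30%; inactive = the rest.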

Biological target: Protein disulfide-isomerase (Homo sapiens) (UniProt P07237)
Experiment: PDI inhibitors, fluorescent insulin aggregation, confirmation, orthogonal assay for PDI inhibitor project, biochemical, fluorescence, dry powder samples (AID 624311)

Protein disulfide-isomerase (Homo sapiens), sequence (P07237 whole entry, looked up): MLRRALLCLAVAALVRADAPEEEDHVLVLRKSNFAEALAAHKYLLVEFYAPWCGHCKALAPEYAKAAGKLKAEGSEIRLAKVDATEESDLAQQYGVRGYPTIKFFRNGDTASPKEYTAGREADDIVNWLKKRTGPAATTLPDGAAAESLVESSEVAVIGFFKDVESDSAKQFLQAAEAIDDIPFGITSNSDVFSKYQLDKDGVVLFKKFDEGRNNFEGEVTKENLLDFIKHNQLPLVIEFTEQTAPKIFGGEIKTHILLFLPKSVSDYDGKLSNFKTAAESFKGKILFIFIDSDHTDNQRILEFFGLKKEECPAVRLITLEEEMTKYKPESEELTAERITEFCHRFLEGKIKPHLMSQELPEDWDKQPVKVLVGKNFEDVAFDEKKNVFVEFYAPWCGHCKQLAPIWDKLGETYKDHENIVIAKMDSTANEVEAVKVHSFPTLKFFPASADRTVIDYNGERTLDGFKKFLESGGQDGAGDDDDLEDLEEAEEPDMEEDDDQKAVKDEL

SMILES: C[C@H]1CN([C@@H](C)CO)C(=O)c2cccc(NS(C)(=O)=O)c2O[C@H]1CN(C)Cc1ccc(Oc2ccccc2)cc1
- outcome: inactive
